PubChem BioAssay AID977622 (Broad Institute, 2014)
Out of some 1,900 compounds screened, fewer than 10 were called active. Not shown: some 39% with an inconclusive outcome.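 Rule for the calls: active = Green signal of the normal strain falls at least twice as much as red signal of the resistant mutant, with overall culture growth loss under a set limit; inconclusive = no clear call, values can overlap the other calls; inactive = the rest.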 Not all results are given here.

Key:
[1] = growth inhibition of wild-type GFP E. coli, dose response, h38 mutant RFP, cherry-pick (AID 977622); details: 24 h; activity change: E. coli mixed culture, total growth OD600 at 50 uM, at 50 µM; E. coli WT ribosome GFP fluorescence, mixed culture, at 50 µM (top of the series)
[2] = tested on: E. coli h38 humanized mutant ribosome RFP fluorescence, mixed culture, 24 h; assay: as above; details: h38 mutant RFP at 50 uM; at 50 µM

Compound | activity change [1] | outcome [1] | activity change [2]
CCn1c(COc2cccc(OC)c2)nnc1SCC(=O)Nc1cc(OC)ccc1OC | -38.2% | inactive | -20.2%
C[C@@H]1CN([C@@H](C)CO)S(=O)(=O)c2ccc(Br)cc2O[C@H]1CN(C)C(=O)c1ccccc1 | -2.07% | inactive | 
C[C@@H]1CCCCO[C@H](CN(C)C)[C@@H](C)CN([C@H](C)CO)C(=O)c2cc(NC(=O)Nc3cccc4ccccc34)ccc2O1 | 8.4% | inactive | 44.4%
O=C(C[n+]1cc(-c2ccc(F)cc2)n2c1CCC2)c1cccs1 | 2.39% | inactive | 21.5%
C[C@H](CO)N1C[C@H](C)[C@H](CN(C)C(=O)Nc2ccc3c(c2)OCO3)Oc2c(NC(=O)Nc3ccccc3)cccc2C1=O | -5.63% | inactive | 44%
Cc1ccc2oc(=O)n(CCCOc3ccccc3C)c2c1 | -15.8% | inactive | -0.57%
COc1ccc(CN2CCC3CC2c2cc(Cl)ccc23)cc1 (configuration not stated) | -30.7% | inactive | -4.61%
NS(=O)(=O)c1cc(C(=O)OCC(=O)Nc2ccccc2[N+](=O)[O-])ccc1Cl | -8.81% | inactive | 1.48%
CC(=O)Oc1ccc(N(c2ccccc2)S(=O)(=O)c2ccc(C)cc2)cc1 | -32.3% | inactive | 
COc1ccc(NC(=O)Nc2cccc3c2O[C@H](CN(C)S(=O)(=O)c2ccc(Cl)cc2)[C@@H](C)CN([C@@H](C)CO)C3=O)cc1 | -2.69% | inactive | -5.12%
O=C(O)c1ccccc1Nc1cc(Cl)c2nonc2c1[N+](=O)[O-] | -25.7% | inactive | 
C[C@@H]1CCCCO[C@H](CN(C)C)[C@H](C)CN([C@@H](C)CO)C(=O)c2cc(NC(=O)Nc3cccc4ccccc34)ccc2O1 | 4.86% | inactive | 1.63%
COc1ccc(C#Cc2ccc([C@@H]3[C@@H](CO)N4CCCCN(C(=O)Nc5ccc(F)cc5)C[C@H]34)cc2)cc1 | -49.7% | inactive | 97.4%
Cc1cccc(Oc2ccc(NC(=O)c3ccccc3C(=O)O)cc2)c1 | -16.2% | inactive | 
CCOCC(=O)Nc1c(C(=O)Nc2ccc3c(c2)OCCO3)oc2ccccc12 | -44.7% | inactive | 4.56%
COc1cc2c(c(OC)c1OC)C(c1ccc3c(c1)OCO3)CC(=O)O2 (configuration not stated) | -14.3% | inactive | 37.2%
CCC(C)c1ccccc1NC(=O)c1cccc(-n2cnnn2)c1 (configuration not stated) | -13.9% | inactive | -4.87%
CN(C)CCCN(C(=O)CCOc1ccccc1)c1nc2c(F)cccc2s1 | -10.6% | inactive | -7.27%
CC(NC(=O)c1ccc(CS(=O)(=O)c2ccc(Cl)cc2)o1)c1ccc2c(c1)OCCO2 (configuration not stated) | -24.9% | inactive | 17.5%
NS(=O)(=O)c1ccc(NC(=O)c2cc(Cl)sc2Cl)cc1 | 0.867% | inactive | 13.3%
CC(C)(CC(=O)O)CC(=O)NCc1c(Cl)cccc1Sc1ccc(Cl)cc1 | -12.9% | inactive | 
C[C@H]1CN([C@@H](C)CO)C(=O)c2c(c3ccccc3n2C)-c2ccccc2CO[C@@H]1CN(C)Cc1ccncc1 | -20.6% | inactive | -32.1%
CCCCc1n(CC(=O)c2ccc(Cl)cc2)c2ccccc2[n+]1C | -11.8% | inactive | 5.85%
Cc1noc(C)c1NC(=O)Nc1ccc2c(c1)C(=O)N([C@H](C)CO)C[C@H](C)[C@H](CN(C)C(=O)Nc1ccc3c(c1)OCO3)OCCCC[C@H](C)O2 | -22% | inactive | -9.02%
Cc1cccc(-c2ccc([C@H]3[C@@H](CO)N4CCCCN(S(=O)(=O)c5ccccc5C)C[C@@H]34)cc2)c1 | -22.4% | inactive | 18.9%

Compound | activity change [1] | outcome [1] | activity change [2]
Cc1ccccc1CSCC(=O)Nc1ccccc1F | 0.464% | inactive | -14.9%
Cc1ccc(-n2nnnc2SCC(=O)NC2CCCc3ccccc32)cc1 (configuration not stated) |  | inactive | 6.43%
Cc1ccc(C(=O)Nc2cccc3[nH]c(C(F)(F)F)nc23)cc1 | -24.3% | inactive | -27.5%
CS(=O)(=O)Nc1ccccc1C(=O)NCCSc1ccccc1 |  | inactive | -11.5%
O=C(C[n+]1ccn(-c2ccccc2)c1)c1ccc([N+](=O)[O-])cc1 | -2.75% | inactive | -5.23%
CCOC(=O)c1cnc2ccccc2c1NCc1ccco1 | -29.3% | inactive | -3.48%
NC(=O)C1CCN(c2cc(Cl)ccc2[N+](=O)[O-])CC1 | -7.61% | inactive | -0.291%
COCCn1c(SCc2nc3ccccc3s2)nc2ccccc21 | 15.3% | inactive | 9.77%
CC(=O)c1cccc(NC(=O)COC(=O)CCC(=O)c2ccc(F)cc2)c1 | -8.28% | inactive | 14.5%
OCCC1CN(Cc2cnc(-c3ccc(Cl)cc3)nc2)CCN1C1CCCCC1 (configuration not stated) | -4.88% | inactive | 
CN1c2ccccc2-c2nc3ccccc3n2C1c1ccncc1 (configuration not stated) | -2.28% | inactive | -4.12%
C=C1c2cc3c(cc2NC(=S)N1Cc1ccccc1)OCO3 | -19.2% | inactive | -23.6%
CC(=O)c1cccc(NC(=O)C2CCCN(S(C)(=O)=O)C2)c1 (configuration not stated) | 4.2% | inactive | 
CC(C)CC#Cc1ccc([C@@H]2[C@@H](CO)N3C(=O)CN(C(=O)Cc4ccccc4)C[C@@H]23)cc1 | 9.26% | inactive | 19.9%
OC(COc1ccc(Cl)cc1)CN1CCN(c2ccccn2)CC1 (configuration not stated) | -8.02% | inactive | 
CN(CC(=O)Nc1cccc(F)c1)C(=O)Cn1c(=O)oc2ccccc21 | 2.16% | inactive | 60%
CCN(CC)S(=O)(=O)c1ccc(O)c(C(=O)OCC(=O)NC23CC4CC(CC(C4)C2)C3)c1 | -19.8% | inactive | 
CC1(CCC(=O)N2CCCC(N3CCN(c4ccc(F)cc4)CC3)C2)CC1 (configuration not stated) | -2.02% | inactive | 22.3%
CCc1ccc(NC(=O)CCc2c(C)nn(-c3ccc(N4CCCCC4)nn3)c2C)cc1 | -4.17% | inactive | -12.8%
COc1cccc(C(=O)c2c[nH]c(C(=O)NCc3cccnc3)c2)c1 | -3.41% | inactive | 13.5%
COc1ccc(NS(=O)(=O)c2cc(NC(=O)CNC(=O)c3cccc(OC)c3)ccc2C)cc1 | -27.6% | inactive | -12.3%
O=C(Nc1ccc(Cl)cn1)c1ccc([N+](=O)[O-])o1 | -3.86% | inactive | 54.7%
COc1cccc(CC(=O)OC(C)C(=O)NCc2ccc3c(c2)OCO3)c1 (configuration not stated) | -31% | inactive | 6.13%
O=S(=O)(Cc1ccccc1)N1CCCCN2[C@@H](CO)[C@H](c3ccc(C#Cc4ccccc4)cc3)[C@@H]2C1 | 2.15% | inactive | 11.8%
Nc1[nH]c(C(=O)c2ccccc2)c(-c2ccc(Cl)cc2)c1C(=O)NCCc1c[nH]c2ccccc12 | -15.2% | inactive | 2%

Compound | activity change [1] | outcome [1] | activity change [2]
Cc1ccccc1-n1c([C@@H]2C[C@H]2c2ccccc2)n[nH]c1=S | -23.8% | inactive | 
COc1ccc(OC)c(NC(=O)COC(=O)CCNc2ccccc2OC)c1 | -9.13% | inactive | -0.869%
Cc1ccc(NC(=O)c2ccc3c(c2)OCO3)cc1S(=O)(=O)N1CCOCC1 | -35.8% | inactive | -6.07%
COc1ccc(NC(=O)CN(c2ccccc2OC)S(=O)(=O)c2cccs2)cc1Cl | -14.2% | inactive | 19%
Cc1cccc(OCCC(=O)N(C)CC(=O)Nc2cccc3ccccc23)c1 | -25.4% | inactive | 27.9%
COCc1[nH]nc2c1C(c1ccc3c(c1)OCO3)N(c1ccc(OC)cc1)C2=O (configuration not stated) | 1.74% | inactive | 
O=C(c1cc(COc2ccc(F)cc2F)on1)N1CCCC(c2ccccc2)C1 (configuration not stated) | 5.17% | inactive | -5.01%
CCOC(=O)Cc1csc(SCC(=O)Nc2cc(C)ccc2OC)n1 | -33.1% | inactive | 38.6%
CC(=O)Nc1cccc(OCc2ccc([N+](=O)[O-])cc2)c1 | -10.5% | inactive | -23.9%
CC(CCc1ccccc1)NC(=O)CNC(=O)COc1ccccc1 (configuration not stated) | -14.6% | inactive | 9.58%
O=S(=O)(NOCc1ccc(Cl)cc1)c1ccc(Cl)cc1 | -42.8% | inactive | -52%
O=C(c1cccc2ccccc12)C1CCCN(C(=O)CCc2cnccn2)C1 (configuration not stated) | -12% | inactive | -5.75%
C[C@@H]1CN([C@@H](C)CO)C(=O)c2cc(NC(=O)Nc3cccc4ccccc34)ccc2O[C@@H](C)CCCCO[C@H]1CN(C)C | -2.41% | inactive | -18%
C[C@]12C(=O)N(c3ccc(F)cc3)C(=O)N1[C@@H]1c3ccccc3OC[C@@H]1[C@H]2c1ccccc1 | -20.2% | inactive | -13.6%
O=C(O)c1cccc2c1-c1ccc([N+](=O)[O-])cc1C2=O | -0.103% | inactive | -6.27%
COc1ccc([C@H]2C[C@H](O)C[C@@H](CCn3cc(-c4ccccc4)nn3)O2)cc1 | -21.6% | inactive | 19.3%
O=C(Nc1ccc(F)cc1)N1CCCCN2[C@@H](CO)[C@H](c3ccc(-c4ccncc4)cc3)[C@@H]2C1 | 12% | inactive | -0.029%
Cc1ccccc1S(=O)(=O)N1C[C@H]2CON(C)[C@H]2C[C@H]1c1cccc(-c2ccc(C#N)cc2)c1 | -28.1% | inactive | -10.7%
CC(=O)Nc1cccc(OCCCOc2cccc([N+](=O)[O-])c2)c1 | -16.8% | inactive | 44.4%
Nc1[nH]c(C(=O)c2ccccc2)c(-c2ccc3c(c2)OCO3)c1C(=O)NCCc1c[nH]c2ccccc12 | -18.1% | inactive | -20.2%
Cc1ccc2nc(-c3ccc(Cl)cc3)c(Cc3ccccc3C(F)(F)F)n2c1 | -10.5% | inactive | 37.7%
CC(C)n1nnnc1C1c2ccccc2C(=O)N1CCOc1ccccc1 (configuration not stated) | -14.1% | inactive | -9.39%
Cc1occc1-c1nnc(SCC(=O)Nc2nc(-c3ccccc3)cs2)o1 | -4.96% | inactive | 8.71%
O=C(O)CC(CC(=O)Nc1ccc2ccccc2n1)c1ccccc1 (configuration not stated) | -7.83% | inactive | 7.39%
CCOC(=O)c1cccc(OC(=O)CCNC(=O)c2ccc(Cl)cc2)c1 | -36.4% | inactive | -3.29%
